Experimental data taken from PubChem BioAssay AID504850 (National Center for Advancing Translational Sciences (NCATS), 2011).
The whole screen tested about 2,300 compounds, of which about 1,200 (52%) were called active. Another 34% or so got no clear call; they are omitted. The call rests on the fitted dose curve; in most records, active means well fitted inhibition curve with a large enough effect; inconclusive means small, poorly fitted or top-dose-only effect, or effect the other way; inactive means no such curve, though single readings can be large or run the other way. So high a share suggests a set chosen from earlier hits. Some of the results follow.

Experiment: Confirmation screen for delayed death inhibitors of the malarial parasite plastid, 48 hour incubation; further: nearly all actives have a fitted effect of over 65% in size
Conditions: P. falciparum-infected erythrocytes, luciferase growth; series mostly up to 28.7 µM; activity change, negative = inhibition: at the top concentration
Outline: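 Single-generation (48 h, 37 C) exposure of integrated firefly luciferase-reporter P. falciparum in red cells, 0.1% parasitemia at 2% hematocrit, Albumax-supplemented RPMI. Falling luciferase signal marks parasite growth inhibition.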
On the % scale 0 is the no-effect control and ±100 the full control effect; potency means the concentration at half of the fitted maximal effect.

Which Potency does the source give for `Cc1c(O)ccc(C(=O)CN2CCN(Cc3ccc4c(c3)OCO4)CC2)c1O` here?
Its Potency is 14.1 µM (active).

Which Potency does the source give for `CCNc1nc(NCC)n2c(SCC(=O)Nc3ccccc3F)nnc2n1` here?
The Potency was 12.6 µM (active).

Which Potency does the source give for `CCc1noc(C)c1C(=O)NC1CC(C)(C)Cc2c1cnn2-c1ccccc1` (centres undefined) here?
Its Potency is 15.8 µM (active).

With `CC(=O)NCCC(=O)Nc1cc(S(=O)(=O)N2CCOCC2)ccc1Oc1ccccc1` as the compound, how does the Potency read?
Its Potency is 11.2 µM (active).

For `O=C(CCCN1C(=O)/C(=C\c2ccco2)SC1=S)Nc1ccc2ccccc2c1`, which “activity change, negative = inhibition” value is on record?
The value was -5.51% (inactive).

Which Potency does the source give for `COc1ccc(C)cc1-n1c(SCC(=O)Nc2cc(C)on2)nc2sc(C)c(C)c2c1=O` here?
The Potency was 2.51 µM (active).

Which Potency does the source give for `O=C(Nc1ccc(F)cc1)c1ccc(CN2CCc3ccccc3C2)cc1` here?
The Potency was 12.6 µM (active).

Which Potency does the source give for `COc1cc2c(cc1OC)CN(C(=O)c1cccc(S(=O)(=O)N3CCc4ccccc43)c1)CC2` here?
The Potency was 11.2 µM (active).

With `CC(C)Cc1csc(NC(=O)C(C)C)c1C(=O)O` as the compound, how does the “activity change, negative = inhibition” value read?
The value was -20.8% (inactive).

With `O=C(CCCO)NNc1c2ccccc2nc2ccccc12` as the compound, how does the Potency read?
The Potency was 11.2 µM (active).

For `Cc1cc(C)c(C(=O)/C=C/c2cccc3ccccc23)c(=O)[nH]1`, which Potency is on record?
The Potency was 8.91 µM (active).

For `O=C(Nc1ccncc1)c1ccc(Cl)c(S(=O)(=O)N2CCCC2)c1`, which Potency is on record?
Its Potency is 11.2 µM (active).

For `CCCCNC(=O)c1onc(CSc2cc(C)ccc2C)c1C(=O)O`, which “activity change, negative = inhibition” value is on record?
Its value is -13.3% (inactive).

For `O=C(CCCN1C(=O)/C(=C\c2cccs2)SC1=S)Nc1ccc(O)cc1`, which Potency is on record?
Its Potency is 11.2 µM (active).

With `CCOc1ccc2c(c1)C(N(CCN1CCOCC1)C(=O)Nc1ccccc1)CC(C)(C)O2` (centres undefined) as the compound, how does the Potency read?
The Potency was 12.6 µM (active).

Which Potency does the source give for `COc1ccc(-c2c(-c3ccc(OC)c(C)c3O)n[nH]c2C)cc1` here?
The Potency was 14.1 µM (active).

For `O=C(Nc1ccc(F)cc1F)c1ccc2c(c1)[nH]c(=O)n2Cc1ccc(F)cc1`, which Potency is on record?
The Potency was 12.6 µM (active).

With `CCN1C(=O)[C@@H]2[C@@H](c3ccc(SC4CCCCC4)c(OC)c3)N3CCC[C@@]3(C(=O)OC)[C@@H]2C1=O` as the compound, how does the Potency read?
Its Potency is 5.01 µM (active).

Which “activity change, negative = inhibition” value does the source give for `CC(C)C[C@@H](CN=[N+]=[N-])N1CCN(C)CCC1=O` here?
The value was -2.87% (inactive).

For `COc1cccc(CN(C(=O)c2ccccc2Br)C2CCS(=O)(=O)C2)c1` (centres undefined), which Potency is on record?
The Potency was 15.8 µM (active).

Which Potency does the source give for `Cc1cccc(N(Cc2ccccc2)C(=O)CSC(C)C(=O)Nc2cc(C)on2)c1` (centres undefined) here?
The Potency was 11.2 µM (active).

Which Potency does the source give for `CCC(C)NC(=O)c1cc(Cl)c(NC(=O)C2=C(C)OCCS2)cc1OC` (centres undefined) here?
The Potency was 11.2 µM (active).

Which Potency does the source give for `C/C1=C\CCC2C(/C=C(\C)CC1)OC(=O)C2CN1CCCCC1` (centres undefined) here?
Its Potency is 12.6 µM (active).

Which Potency does the source give for `CCOc1ccccc1CN1CCN(Cc2ccc3cccc(OC)c3n2)CC1CCO` (centres undefined) here?
The Potency was 14.1 µM (active).

Which Potency does the source give for `CCOc1ccc(S(=O)(=O)N2CCN(C(=O)CCOc3ccccc3C)CC2)cc1` here?
Its Potency is 12.6 µM (active).

Which “activity change, negative = inhibition” value does the source give for `Cc1[nH]c(C)c(S(=O)(=O)N2CCN(c3cccc(C(F)(F)F)c3)CC2)c1C(=O)N1CCCCC1` here?
The value was -17.5% (inactive).

With `O=C(CSc1c2c(nc3ccc(Cl)cc13)CCCC2)NCCCN1CCOCC1` as the compound, how does the Potency read?
The Potency was 12.6 µM (active).

Which “activity change, negative = inhibition” value does the source give for `CC[C@H]1OC(=O)[C@H](C)[C@@H](O[C@H]2C[C@@](C)(OC)[C@@H](O)[C@H](C)O2)C(C)[C@@H](O[C@@H]2O[C@H](C)C[C@H](N(C)C)[C@@H]2O)[C@](C)(OC)C[C@@H](C)C(=O)[C@H](C)[C@@H](O)[C@]1(C)O` (some centres undefined) here?
The value was -15.5% (inactive).

For `O=C(NCc1ccc2[nH]c3c(c2c1)CCCC3)c1ccc(S(=O)(=O)N2CCCC2)cc1`, which Potency is on record?
The Potency was 15.8 µM (active).

Which Potency does the source give for `Cc1ccc(-c2nc(-c3cccnc3)sc2CC(=O)Nc2ccc(C)c(Cl)c2)cc1` here?
Its Potency is 4.47 µM (active).

With `Cc1nc([N+](=O)[O-])c(Sc2nc3ccccc3n2C)n1Cc1ccccc1` as the compound, how does the Potency read?
The Potency was 15.8 µM (active).

For `Cc1ccc(-c2nnn(CC(=O)Nc3ccc4nn(-c5ccccc5)nc4c3)n2)o1`, which “activity change, negative = inhibition” value is on record?
The value was -6.32% (inactive).

With `Cc1ccc(-c2cc(NC(=O)CCl)n(-c3ccccc3)n2)cc1` as the compound, how does the Potency read?
The Potency was 10 µM (active).

Which “activity change, negative = inhibition” value does the source give for `Cc1ccc(NC(=O)CN(C)C(=O)c2cccc(S(=O)(=O)NCc3ccco3)c2)cc1` here?
The value was -19.7% (inactive).

For `O=C1C2CCCN2C(c2ccccc2)N1c1nccs1` (centres undefined), which “activity change, negative = inhibition” value is on record?
The value was -20.9% (inactive).

For `Cc1ccc(/C=C/c2ccc(N(C)C)cc2)[n+](C)c1`, which Potency is on record?
The Potency was 1.26 µM (active).

Which “activity change, negative = inhibition” value does the source give for `CC(=O)c1c(C)[nH]c(C(=O)COC(=O)COc2ccccc2F)c1C` here?
The value was -4.9% (inactive).

For `Cc1[nH]c2ccccc2c(=O)c1C(=O)/C=C/c1ccccc1`, which Potency is on record?
Its Potency is 6.31 µM (active).

Which Potency does the source give for `Cc1ccc(Cl)cc1N1CCN(c2cccc[n+]2C)CC1` here?
Its Potency is 3.16 µM (active).

With `CC1=NCCN1CCNC(=O)Nc1ccc(F)cc1` as the compound, how does the “activity change, negative = inhibition” value read?
The value was 2.48% (inactive).

With `CCC[C@H]1C[C@H](C(=O)N[C@@H]([C@H]2O[C@@H](SC)[C@@H](O)[C@@H](O)[C@@H]2O)[C@H](C)Cl)N(C)C1` as the compound, how does the Potency read?
The Potency was 0.631 µM (active).

Which Potency does the source give for `C=CCn1cccc(/C=C/C(=O)c2ccc(C(C)(C)C)cc2)c1=S` here?
Its Potency is 1.26 µM (active).

For `CCOc1cc(/C=C2\CN(CC)C/C(=C\c3ccc(O)c(OCC)c3)C2=O)ccc1O`, which Potency is on record?
The Potency was 3.98 µM (active).

With `C=CCc1cccc(CNc2ccc(Br)cc2)c1O` as the compound, how does the Potency read?
The Potency was 3.98 µM (active).

For `CCN(CCN1CCCC1)C(=O)c1cc(COc2ccccc2SC)on1`, which Potency is on record?
The Potency was 15.8 µM (active).

With `O=C(NCc1cccnc1)c1nc(-c2ccccc2)n(-c2ccccc2)n1` as the compound, how does the “activity change, negative = inhibition” value read?
Its value is -19.4% (inactive).

Which “activity change, negative = inhibition” value does the source give for `O=C(CCN1C(=O)S/C(=C\c2ccccc2)C1=O)NC1CCS(=O)(=O)C1` (centres undefined) here?
The value was -29.3% (inactive).

For `Cc1cc(C)n2nc(C(=O)N/N=C/c3c4ccccc4cc4ccccc34)nc2n1`, which Potency is on record?
Its Potency is 8.91 µM (active).

With `COc1ccc(C2CC(c3cccs3)=NN2C(=O)CSc2nnc(N)s2)cc1OC` (centres undefined) as the compound, how does the Potency read?
The Potency was 14.1 µM (active).
